Among the data in article PMC9911399, “Two distinct binding modes provide the RNA-binding protein RbFox with extraordinary sequence specificity” are binding signal values, retold here.

Where a chain is given by its changes, count along the chain named. Over roughly 16,000 sequences, “ka relative to ugcaugu” has its median near 0.096; the highest 2% begin near 0.35. Only a selection was taken, and the highest values are over-represented in it overall.

The chains are these.
T1: RBFOX1 RRM RbFoxmut (Fox-RRM*) (Homo sapiens, UniProt Q9NWB1 109-208, R118D;E147R;N151S;E152T)
T1 sequence: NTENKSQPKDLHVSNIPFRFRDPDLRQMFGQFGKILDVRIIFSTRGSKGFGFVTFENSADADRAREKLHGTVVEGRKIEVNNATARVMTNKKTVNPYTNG

B1: AAGCAAG (DNA:RNA)
RNA: GGGAGACCGGAAUUCAGAUUGUCCAAGCAAGUUAAAUCCCGUCGUAGCCACCA
DNA 1: CAATCTGAATTCCGGTCTCCC
DNA 2: TGGTGGCTACGACGGGATT
B2: UGCCAGG (DNA:RNA)
RNA: B1 RNA with A25U, A26G, G27C, A30G
DNA 1: CAATCTGAATTCCGGTCTCCC
DNA 2: TGGTGGCTACGACGGGATT
B3: UCCCAGC (DNA:RNA)
RNA: B1 RNA with A25U, A26C, G27C, A30G, G31C
DNA 1: CAATCTGAATTCCGGTCTCCC
DNA 2: TGGTGGCTACGACGGGATT
B4: AAUUCGA (DNA:RNA)
RNA: B1 RNA with G27U, C28U, A29C, A30G, G31A
DNA 1: CAATCTGAATTCCGGTCTCCC
DNA 2: TGGTGGCTACGACGGGATT
B5: GGUACUG (DNA:RNA)
RNA: B1 RNA with A25G, A26G, G27U, C28A, A29C, A30U
DNA 1: CAATCTGAATTCCGGTCTCCC
DNA 2: TGGTGGCTACGACGGGATT
B6: GCAUAUC (DNA:RNA)
RNA: B1 RNA with A25G, A26C, G27A, C28U, A30U, G31C
DNA 1: CAATCTGAATTCCGGTCTCCC
DNA 2: TGGTGGCTACGACGGGATT
B7: CCGCAUC (DNA:RNA)
RNA: B1 RNA with A25C, A26C, A30U, G31C
DNA 1: CAATCTGAATTCCGGTCTCCC
DNA 2: TGGTGGCTACGACGGGATT
B8: GCGCAUC (DNA:RNA)
RNA: B1 RNA with A25G, A26C, A30U, G31C
DNA 1: CAATCTGAATTCCGGTCTCCC
DNA 2: TGGTGGCTACGACGGGATT
B9: GCAUCUU (DNA:RNA)
RNA: GGGAGACCGGAAUUCAGAUUGUCCGCAUCUUUUAAAUCCCGUCGUAGCCACCA
DNA 1: CAATCTGAATTCCGGTCTCCC
DNA 2: TGGTGGCTACGACGGGATT
B10: CGCAUCU (DNA:RNA)
RNA: B9 RNA with G25C, C26G, A27C, U28A, C29U, U30C
DNA 1: CAATCTGAATTCCGGTCTCCC
DNA 2: TGGTGGCTACGACGGGATT
B11: GCAUCUC (DNA:RNA)
RNA: B9 RNA with U31C
DNA 1: CAATCTGAATTCCGGTCTCCC
DNA 2: TGGTGGCTACGACGGGATT
B12: GGUACGA (DNA:RNA)
RNA: B9 RNA with C26G, A27U, U28A, U30G, U31A
DNA 1: CAATCTGAATTCCGGTCTCCC
DNA 2: TGGTGGCTACGACGGGATT
B13: ACUUUAC (DNA:RNA)
RNA: B1 RNA with A26C, G27U, C28U, A29U, G31C
DNA 1: CAATCTGAATTCCGGTCTCCC
DNA 2: TGGTGGCTACGACGGGATT
B14: GACGUGU (DNA:RNA)
RNA: B9 RNA with C26A, A27C, U28G, C29U, U30G
DNA 1: CAATCTGAATTCCGGTCTCCC
DNA 2: TGGTGGCTACGACGGGATT
B15: AGUGAAA (DNA:RNA)
RNA: B1 RNA with A26G, G27U, C28G, G31A
DNA 1: CAATCTGAATTCCGGTCTCCC
DNA 2: TGGTGGCTACGACGGGATT
B16: AGUUGGG (DNA:RNA)
RNA: B1 RNA with A26G, G27U, C28U, A29G, A30G
DNA 1: CAATCTGAATTCCGGTCTCCC
DNA 2: TGGTGGCTACGACGGGATT
B17: ACUUACC (DNA:RNA)
RNA: B1 RNA with A26C, G27U, C28U, A30C, G31C
DNA 1: CAATCTGAATTCCGGTCTCCC
DNA 2: TGGTGGCTACGACGGGATT
B18: GACUUUG (DNA:RNA)
RNA: B9 RNA with C26A, A27C, C29U, U31G
DNA 1: CAATCTGAATTCCGGTCTCCC
DNA 2: TGGTGGCTACGACGGGATT
B19: UGUUGUC (DNA:RNA)
RNA: B9 RNA with G25U, C26G, A27U, C29G, U31C
DNA 1: CAATCTGAATTCCGGTCTCCC
DNA 2: TGGTGGCTACGACGGGATT
B20: UGUCUGG (DNA:RNA)
RNA: B1 RNA with A25U, A26G, G27U, A29U, A30G
DNA 1: CAATCTGAATTCCGGTCTCCC
DNA 2: TGGTGGCTACGACGGGATT
B21: UGGUCUG (DNA:RNA)
RNA: B9 RNA with G25U, C26G, A27G, U31G
DNA 1: CAATCTGAATTCCGGTCTCCC
DNA 2: TGGTGGCTACGACGGGATT
B22: UGCUGUC (DNA:RNA)
RNA: B9 RNA with G25U, C26G, A27C, C29G, U31C
DNA 1: CAATCTGAATTCCGGTCTCCC
DNA 2: TGGTGGCTACGACGGGATT
B23: UCCUGUC (DNA:RNA)
RNA: B9 RNA with G25U, A27C, C29G, U31C
DNA 1: CAATCTGAATTCCGGTCTCCC
DNA 2: TGGTGGCTACGACGGGATT
B24: UGUCUUC (DNA:RNA)
RNA: B1 RNA with A25U, A26G, G27U, A29U, A30U, G31C
DNA 1: CAATCTGAATTCCGGTCTCCC
DNA 2: TGGTGGCTACGACGGGATT
B25: UGGUCGC (DNA:RNA)
RNA: B9 RNA with G25U, C26G, A27G, U30G, U31C
DNA 1: CAATCTGAATTCCGGTCTCCC
DNA 2: TGGTGGCTACGACGGGATT
B26: UGUCUUG (DNA:RNA)
RNA: B1 RNA with A25U, A26G, G27U, A29U, A30U
DNA 1: CAATCTGAATTCCGGTCTCCC
DNA 2: TGGTGGCTACGACGGGATT
B27: UGUCGUC (DNA:RNA)
RNA: B1 RNA with A25U, A26G, G27U, A29G, A30U, G31C
DNA 1: CAATCTGAATTCCGGTCTCCC
DNA 2: TGGTGGCTACGACGGGATT

The test concerns the target T1, RBFOX1 RRM RbFoxmut (Fox-RRM*). Nature of the test: EMSA; HiTS-Eq, 1 nM pool, 10 min; buffer printed only for the single-RNA assays: 10 mM Tris pH 7.5, 150 mM NaCl, 3.4 mM EDTA, 0.001% NP-40, 30 C. To be noted: tags: His6 N-terminal (pET28a); label: 5' 32P. In a few lines: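 These values rest on relative association constants, computed from read-count changes of each RNA species versus the control reaction and normalised to the cognate motif. Reads came from free RNA recovered by 8% native PAGE after purified RbFox RRM (wild type or mutant) at increasing concentrations was equilibrated for 10 min in 50 µL with 1 nM of a 5′-radiolabelled pool with 7 randomized nucleotides and DNA-annealed flanks.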
A general note: A gel shift assay detects complexes by their altered migration in electrophoresis.
B1: the binding signal was 0.103 KA relative to UGCAUGU.

On to B2, for which the binding signal is 0.0858 KA relative to UGCAUGU.

B3: the binding signal is 0.1 KA relative to UGCAUGU.

B4: the binding signal was 0.0737 KA relative to UGCAUGU.

B5: the binding signal was 0.112 KA relative to UGCAUGU.

In the case of B6, the binding signal is 0.073 KA relative to UGCAUGU.

With B7, the binding signal is 0.258 KA relative to UGCAUGU.

Take B8: the binding signal is 0.49 KA relative to UGCAUGU.

For the molecule B9, the binding signal is 0.33 KA relative to UGCAUGU.

As for B10, the binding signal was 0.395 KA relative to UGCAUGU.

Regarding B11, the binding signal is 0.135 KA relative to UGCAUGU.

Turning to B12, the binding signal is 0.165 KA relative to UGCAUGU.

As for B13, the binding signal is 0.114 KA relative to UGCAUGU.

As to B14, the binding signal was 0.15 KA relative to UGCAUGU.

On to B15, for which the binding signal is 0.095 KA relative to UGCAUGU.

In the case of B16, the binding signal was 0.0708 KA relative to UGCAUGU.

As to B17, the binding signal is 0.0997 KA relative to UGCAUGU.

With B18, the binding signal is 0.0901 KA relative to UGCAUGU.

As to B19, the binding signal is 0.468 KA relative to UGCAUGU.

Consider B20, for which the binding signal is 0.196 KA relative to UGCAUGU.

Consider B21, for which the binding signal is 0.374 KA relative to UGCAUGU.

For the molecule B22, the binding signal is 0.331 KA relative to UGCAUGU.

In the case of B23, the binding signal was 0.164 KA relative to UGCAUGU.

Regarding B24, the binding signal is 0.201 KA relative to UGCAUGU.

For B25, the binding signal is 0.114 KA relative to UGCAUGU.

With B26, the binding signal was 0.674 KA relative to UGCAUGU.

With B27, the binding signal is 0.119 KA relative to UGCAUGU.
